What was measured:
Test in all cases: log2 ratio of Biotin-Ahx-Ub-VS probe labelling (compound/DMSO); higher = less target engagement, active = hit call of the paper (q ≤ 0.05, log2 ratio ≤ -1)
Settings in all cases: treatment time: 3 h
[1] = compound: CN(Cc1cccc(Br)c1)C(=O)CCl
Summary of the method: (§1)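 For activity-based profiling, 495 µg portions of HEK293T lysate in Tris/CHAPS/IGEPAL buffer with protease inhibitors were treated in triplicate with compound at 50 or 200 µM or with DMSO for 3 h. A 1 h incubation with Biotin-Ahx-Ub-VS (0.5 µM final) followed, then NeutrAvidin enrichment, LysC and trypsin digestion and diaPASEF LC-MS/MS. The compound/DMSO base-two log ratios were averaged from median-normalised label-free quantities using an unpaired t-test. Proteins needed at least 2 unique peptides to be included.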

[2] = compound: CN(Cc1ccccc1)C(=O)CCl
Summary of the method: as §1

[3] = compound: COc1ccc(CN(C)C(=O)CCl)cc1
Summary of the method: as §1

[4] = compound: COc1cccc(CN(CCCc2ccccc2)C(=O)CCl)c1
Summary of the method: as §1

[5] = compound: ClCC(=O)N1CCc2cc(Cl)c(Cl)cc2C1
Summary of the method: as §1

[6] = compound: ClCC(=O)N1CCc2nc(ncc2C1)-c1ccccc1
Summary of the method: as §1

[7] = compound: ClCC(=O)N1CCc2nocc2C1
Summary of the method: as §1

[8] = compound: ClCC(=O)N1CCc2scc(Br)c2C1
Summary of the method: as §1

[9] = compound: ClCC(=O)NC(C1CCCC1)c1cccs1
Summary of the method: as §1

[10] = compound: ClCC(=O)NC1CCCc2ccccc12
Summary of the method: as §1

[11] = compound: ClCC(=O)NC1CCOc2ccc(Cl)cc12
Summary of the method: as §1

[12] = compound: ClCC(=O)NC1CCSc2ccccc12
Summary of the method: as §1

[13] = compound: ClCC(=O)N[C@H]1CCCc2ccccc12
Summary of the method: as §1

[14] = compound: Fc1ccc(N2CCN(c3nc4c(CN(C(CCl)=O)CC4)cn3)CC2)cc1.Cl.Cl
Summary of the method: as §1

[15] = compound: CN(Cc1cccc(OCc2ccccc2C)c1)C(=O)CCl
Summary of the method: as §1

Measured: log2 ratio of Biotin-Ahx-Ub-VS probe labelling

UniProt Q9P2H5
UniProt Q9P2H5, sequence (Q9P2H5 whole entry): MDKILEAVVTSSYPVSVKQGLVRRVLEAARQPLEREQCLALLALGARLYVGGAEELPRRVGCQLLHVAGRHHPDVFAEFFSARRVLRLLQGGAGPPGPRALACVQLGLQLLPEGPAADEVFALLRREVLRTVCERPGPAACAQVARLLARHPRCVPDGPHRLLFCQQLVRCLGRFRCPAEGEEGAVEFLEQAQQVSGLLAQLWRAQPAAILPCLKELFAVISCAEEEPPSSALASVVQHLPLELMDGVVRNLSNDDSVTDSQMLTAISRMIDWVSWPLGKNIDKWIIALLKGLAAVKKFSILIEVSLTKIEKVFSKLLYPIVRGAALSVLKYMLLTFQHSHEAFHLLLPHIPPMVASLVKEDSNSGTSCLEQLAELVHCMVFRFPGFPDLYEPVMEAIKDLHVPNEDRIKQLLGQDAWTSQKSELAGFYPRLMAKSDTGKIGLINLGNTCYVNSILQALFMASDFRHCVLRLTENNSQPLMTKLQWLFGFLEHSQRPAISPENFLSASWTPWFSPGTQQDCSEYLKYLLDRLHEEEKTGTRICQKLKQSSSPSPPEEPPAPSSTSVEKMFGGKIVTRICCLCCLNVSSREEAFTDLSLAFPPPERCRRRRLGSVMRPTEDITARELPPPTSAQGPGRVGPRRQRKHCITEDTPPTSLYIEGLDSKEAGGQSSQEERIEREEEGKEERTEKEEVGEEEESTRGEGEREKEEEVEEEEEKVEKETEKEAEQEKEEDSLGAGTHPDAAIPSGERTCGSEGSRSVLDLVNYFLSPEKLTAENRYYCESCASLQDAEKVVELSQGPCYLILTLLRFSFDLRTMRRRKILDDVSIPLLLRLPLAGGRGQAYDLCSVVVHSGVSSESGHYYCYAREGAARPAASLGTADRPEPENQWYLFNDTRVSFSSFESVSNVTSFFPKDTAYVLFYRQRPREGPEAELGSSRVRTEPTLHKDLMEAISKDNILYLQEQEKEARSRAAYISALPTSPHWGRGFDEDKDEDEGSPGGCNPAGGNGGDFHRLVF
inactive: [1]; compound concentration: 50uM 0.0586 | [1]; compound concentration: 200uM -0.355 | [2]; compound concentration: 50uM -0.0969 | [2]; compound concentration: 200uM -0.154 | [3]; compound concentration: 50uM -0.301 | [3]; compound concentration: 200uM -0.182 | [4]; compound concentration: 50uM -0.114 | [4]; compound concentration: 200uM -0.29 | [5]; compound concentration: 50uM -0.263 | [5]; compound concentration: 200uM -0.82 | [6]; compound concentration: 50uM 0.133 | [6]; compound concentration: 200uM -0.449 | [7]; compound concentration: 50uM -0.415 | [7]; compound concentration: 200uM -0.273 | [8]; compound concentration: 50uM -0.192 | [8]; compound concentration: 200uM -0.595 | [9]; compound concentration: 50uM 0.156 | [9]; compound concentration: 200uM 0.0366 | [10]; compound concentration: 50uM -0.0608 | [10]; compound concentration: 200uM 0.0712 | [11]; compound concentration: 50uM -0.42 | [11]; compound concentration: 200uM -0.205 | [12]; compound concentration: 50uM 0.0602 | [12]; compound concentration: 200uM -0.0405 | [13]; compound concentration: 50uM -0.178 | [13]; compound concentration: 200uM -0.0371 | [14]; compound concentration: 50uM -0.262
active: [14]; compound concentration: 200uM -1.08

OTUD6B (UniProt Q8N6M0)
UniProt Q8N6M0, sequence (Q8N6M0 whole entry): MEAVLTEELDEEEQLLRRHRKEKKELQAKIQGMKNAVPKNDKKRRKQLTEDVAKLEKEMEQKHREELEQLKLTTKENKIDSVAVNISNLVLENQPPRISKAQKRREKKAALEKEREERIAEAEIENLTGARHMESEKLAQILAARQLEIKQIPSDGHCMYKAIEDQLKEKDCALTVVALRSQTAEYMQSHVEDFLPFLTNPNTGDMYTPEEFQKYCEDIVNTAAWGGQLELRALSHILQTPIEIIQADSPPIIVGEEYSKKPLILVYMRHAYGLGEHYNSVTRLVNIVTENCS
active: [5]; compound concentration: 200uM -1.26 | [8]; compound concentration: 200uM -1.1 | [14]; compound concentration: 200uM -1.28
inactive: [1]; compound concentration: 50uM -0.133 | [1]; compound concentration: 200uM -0.53 | [2]; compound concentration: 50uM -0.257 | [2]; compound concentration: 200uM -0.515 | [3]; compound concentration: 50uM -0.181 | [3]; compound concentration: 200uM -0.334 | [4]; compound concentration: 50uM -0.28 | [4]; compound concentration: 200uM -0.784 | [5]; compound concentration: 50uM 0.0579 | [6]; compound concentration: 50uM 0.00143 | [6]; compound concentration: 200uM -0.718 | [7]; compound concentration: 50uM -0.255 | [7]; compound concentration: 200uM -0.521 | [8]; compound concentration: 50uM -0.125 | [9]; compound concentration: 50uM 0.0378 | [9]; compound concentration: 200uM -0.153 | [10]; compound concentration: 50uM -0.12 | [10]; compound concentration: 200uM -0.0737 | [11]; compound concentration: 50uM -0.248 | [11]; compound concentration: 200uM -0.361 | [12]; compound concentration: 50uM 0.0363 | [12]; compound concentration: 200uM -0.296 | [13]; compound concentration: 50uM -0.00611 | [13]; compound concentration: 200uM -0.364 | [14]; compound concentration: 50uM -0.105

UniProt Q70EL2
UniProt Q70EL2, sequence (Q70EL2 whole entry): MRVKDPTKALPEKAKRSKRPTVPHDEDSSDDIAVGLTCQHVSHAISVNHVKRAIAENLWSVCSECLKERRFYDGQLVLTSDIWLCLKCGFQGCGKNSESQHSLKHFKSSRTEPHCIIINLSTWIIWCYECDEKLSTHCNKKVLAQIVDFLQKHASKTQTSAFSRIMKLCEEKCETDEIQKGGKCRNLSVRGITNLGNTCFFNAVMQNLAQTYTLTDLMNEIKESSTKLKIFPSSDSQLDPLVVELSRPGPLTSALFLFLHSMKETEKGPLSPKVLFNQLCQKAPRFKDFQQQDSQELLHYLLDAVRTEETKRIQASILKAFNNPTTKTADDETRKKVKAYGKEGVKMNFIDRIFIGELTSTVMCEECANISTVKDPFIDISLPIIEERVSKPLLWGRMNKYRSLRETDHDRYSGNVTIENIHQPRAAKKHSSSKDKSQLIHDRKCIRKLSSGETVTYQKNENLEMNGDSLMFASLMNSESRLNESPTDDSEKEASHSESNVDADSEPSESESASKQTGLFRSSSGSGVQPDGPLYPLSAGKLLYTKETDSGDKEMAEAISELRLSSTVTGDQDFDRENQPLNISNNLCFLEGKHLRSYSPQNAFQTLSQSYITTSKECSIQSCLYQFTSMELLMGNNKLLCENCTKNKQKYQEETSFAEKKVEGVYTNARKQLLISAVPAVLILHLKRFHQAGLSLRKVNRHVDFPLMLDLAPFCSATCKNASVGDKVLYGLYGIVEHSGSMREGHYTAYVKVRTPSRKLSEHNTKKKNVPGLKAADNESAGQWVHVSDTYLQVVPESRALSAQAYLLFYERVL
inactive: [1]; compound concentration: 50uM -0.228 | [1]; compound concentration: 200uM -0.814 | [2]; compound concentration: 50uM -0.191 | [2]; compound concentration: 200uM -0.88 | [3]; compound concentration: 50uM -0.338 | [3]; compound concentration: 200uM -0.647 | [4]; compound concentration: 50uM -0.512 | [4]; compound concentration: 200uM -0.481 | [5]; compound concentration: 50uM -0.569 | [6]; compound concentration: 50uM -0.558 | [7]; compound concentration: 50uM -0.0582 | [7]; compound concentration: 200uM -0.311 | [8]; compound concentration: 50uM -0.413 | [8]; compound concentration: 200uM -0.868 | [9]; compound concentration: 50uM 0.37 | [9]; compound concentration: 200uM -0.115 | [10]; compound concentration: 50uM 0.0142 | [10]; compound concentration: 200uM -0.673 | [11]; compound concentration: 50uM -0.00989 | [11]; compound concentration: 200uM -0.0714 | [12]; compound concentration: 50uM 0.0879 | [12]; compound concentration: 200uM 0.0524 | [13]; compound concentration: 50uM 0.0625 | [13]; compound concentration: 200uM -0.323 | [14]; compound concentration: 50uM -0.414 | [14]; compound concentration: 200uM -0.995
active: [5]; compound concentration: 200uM -1.27 | [6]; compound concentration: 200uM -1.03

BAP1 (UniProt Q92560)
UniProt Q92560, sequence (Q92560 whole entry): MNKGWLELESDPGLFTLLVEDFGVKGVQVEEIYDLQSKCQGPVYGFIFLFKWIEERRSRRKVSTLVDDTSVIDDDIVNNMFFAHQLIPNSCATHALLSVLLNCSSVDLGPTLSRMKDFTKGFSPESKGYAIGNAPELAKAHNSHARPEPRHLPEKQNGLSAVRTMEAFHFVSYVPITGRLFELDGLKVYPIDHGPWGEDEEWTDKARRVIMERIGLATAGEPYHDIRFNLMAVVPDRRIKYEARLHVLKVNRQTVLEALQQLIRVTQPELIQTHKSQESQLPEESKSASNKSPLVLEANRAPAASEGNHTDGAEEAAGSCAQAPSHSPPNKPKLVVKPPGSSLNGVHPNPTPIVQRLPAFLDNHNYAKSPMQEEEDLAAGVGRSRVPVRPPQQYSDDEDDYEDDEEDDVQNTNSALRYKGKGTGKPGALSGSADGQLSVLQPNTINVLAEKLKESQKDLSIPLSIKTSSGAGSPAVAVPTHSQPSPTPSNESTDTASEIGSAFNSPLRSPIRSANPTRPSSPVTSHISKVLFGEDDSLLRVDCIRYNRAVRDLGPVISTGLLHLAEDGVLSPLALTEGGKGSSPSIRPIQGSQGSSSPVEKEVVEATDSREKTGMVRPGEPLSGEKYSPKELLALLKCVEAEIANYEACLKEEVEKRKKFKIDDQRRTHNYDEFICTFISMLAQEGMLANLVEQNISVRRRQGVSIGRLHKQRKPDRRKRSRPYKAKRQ
active: [1]; compound concentration: 200uM -2.12 | [15]; compound concentration: 50uM -1.42 | [15]; compound concentration: 200uM -3.08 | [2]; compound concentration: 200uM -2.17 | [3]; compound concentration: 200uM -1.9 | [4]; compound concentration: 50uM -1.04 | [4]; compound concentration: 200uM -3.18 | [5]; compound concentration: 200uM -1.76 | [6]; compound concentration: 200uM -1.91 | [7]; compound concentration: 200uM -1.16 | [8]; compound concentration: 200uM -1.68 | [9]; compound concentration: 200uM -2.92 | [10]; compound concentration: 200uM -1.23 | [11]; compound concentration: 50uM -1.05 | [11]; compound concentration: 200uM -2.38 | [12]; compound concentration: 200uM -2.44 | [13]; compound concentration: 200uM -1.69 | [14]; compound concentration: 200uM -1.91
inactive: [1]; compound concentration: 50uM -0.773 | [2]; compound concentration: 50uM -0.833 | [3]; compound concentration: 50uM -0.731 | [5]; compound concentration: 50uM -0.373 | [6]; compound concentration: 50uM -0.341 | [7]; compound concentration: 50uM -0.448 | [8]; compound concentration: 50uM -0.426 | [9]; compound concentration: 50uM -0.924 | [10]; compound concentration: 50uM -0.474 | [12]; compound concentration: 50uM -0.619 | [13]; compound concentration: 50uM -0.684 | [14]; compound concentration: 50uM -0.262

USP46 (UniProt P62068)
UniProt P62068, sequence (P62068 whole entry): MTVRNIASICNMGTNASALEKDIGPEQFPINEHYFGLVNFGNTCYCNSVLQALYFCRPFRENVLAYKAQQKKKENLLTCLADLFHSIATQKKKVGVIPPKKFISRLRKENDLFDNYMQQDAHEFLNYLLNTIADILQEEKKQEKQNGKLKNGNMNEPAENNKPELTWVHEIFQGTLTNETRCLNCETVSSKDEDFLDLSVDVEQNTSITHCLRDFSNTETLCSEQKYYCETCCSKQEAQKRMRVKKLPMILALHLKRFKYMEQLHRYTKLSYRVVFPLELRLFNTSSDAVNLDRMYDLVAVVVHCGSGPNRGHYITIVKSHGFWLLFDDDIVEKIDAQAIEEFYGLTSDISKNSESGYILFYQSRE
active: [2]; compound concentration: 200uM -1.01 | [4]; compound concentration: 200uM -1.33 | [5]; compound concentration: 200uM -2.77 | [6]; compound concentration: 200uM -1.12 | [8]; compound concentration: 200uM -1.43 | [14]; compound concentration: 200uM -1.72
inactive: [1]; compound concentration: 50uM -0.406 | [1]; compound concentration: 200uM -0.773 | [15]; compound concentration: 50uM -0.515 | [15]; compound concentration: 200uM -0.89 | [2]; compound concentration: 50uM -0.252 | [3]; compound concentration: 50uM -0.0785 | [3]; compound concentration: 200uM -0.634 | [4]; compound concentration: 50uM -0.32 | [5]; compound concentration: 50uM -0.575 | [6]; compound concentration: 50uM 0.0166 | [7]; compound concentration: 50uM -0.22 | [7]; compound concentration: 200uM -0.641 | [8]; compound concentration: 50uM -0.291 | [9]; compound concentration: 50uM 0.0547 | [9]; compound concentration: 200uM -0.255 | [10]; compound concentration: 50uM -0.0934 | [10]; compound concentration: 200uM -0.257 | [11]; compound concentration: 50uM -0.229 | [11]; compound concentration: 200uM -0.251 | [12]; compound concentration: 50uM -0.017 | [12]; compound concentration: 200uM -0.304 | [13]; compound concentration: 50uM -0.00597 | [13]; compound concentration: 200uM -0.413 | [14]; compound concentration: 50uM -0.241

Reference: the supplement of paper PMC11732987, “Enantioselective OTUD7B fragment discovery through chemoproteomics screening and high-throughput optimisation” (Communications Chemistry, 2025)
